# In the library only some 2.8% were active in any assay of this set; here they are far more common.
# DRD3 agonist: activates the human D3 dopamine receptor | AID 652048 | max activation, % | D3R DiscoveRx beta-arrestin cells, luminescence, 90 min | actives 0.58% (n = 410,000) | P35462; in the data active = max activation above about 30%; also: 0% is about no effect
#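 Agonist mode: compounds and dopamine controls were applied to plated cells for 90 min at 37 degrees C after an overnight attachment at 1500 cells/well. Luminescent read-out followed 30 - 60 minutes at room temperature with DiscoveRx detection reagent.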
# PI4K2A inh: inhibitors of human PI4K2A; purified PI4K2A, ADP-Glo luminescence, 1 h; hits give low values; activity change, negative = inhibition, % at 76.9 µM; actives 0.13% (n = 420,000); AID 1346378; in the data active = activity change below about -50%; inconclusive = mostly about -30% to -49%;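 also: -100% = wells without enzyme as full effect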
# Target sequence (Q9BTU6 whole entry, looked up): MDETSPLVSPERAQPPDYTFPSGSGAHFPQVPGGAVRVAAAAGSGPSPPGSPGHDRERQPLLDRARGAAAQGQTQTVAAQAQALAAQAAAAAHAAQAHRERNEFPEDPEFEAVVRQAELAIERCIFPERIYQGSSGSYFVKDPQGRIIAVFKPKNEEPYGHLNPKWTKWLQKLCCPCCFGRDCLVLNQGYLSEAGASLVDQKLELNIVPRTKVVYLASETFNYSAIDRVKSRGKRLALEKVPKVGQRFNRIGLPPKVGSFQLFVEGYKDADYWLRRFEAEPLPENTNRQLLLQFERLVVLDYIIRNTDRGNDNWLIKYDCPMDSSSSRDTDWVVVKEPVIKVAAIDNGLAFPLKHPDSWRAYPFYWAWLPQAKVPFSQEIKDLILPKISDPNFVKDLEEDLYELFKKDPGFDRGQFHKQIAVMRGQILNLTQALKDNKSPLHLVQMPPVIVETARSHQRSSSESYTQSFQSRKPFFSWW
#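 PI4K2A activity was measured by ADP-Glo luminescence: enzyme (4 ug/mL stock) and phosphatidylinositol (1.2 mM stock) in Tris pH 7.5/MgCl2/EGTA/Triton X-100 buffer were reacted with ATP (300 microM stock) for one hour at ambient temperature.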
# RGS4 inhibitor: human RGS4 inhibition; P49798; Potency, µM (series often up to 114 µM), without a hit: at the highest dose activity change, negative = inhibition, actives largely listed as inhibitors; Transcreener GDP fluorescence polarization, RGS4-accelerated GTP hydrolysis; actives 0.039% (n = 390,000); active = well fitted inhibition curve with a large enough effect; inconclusive = small, poorly fitted or top-dose-only effect; inactive = no such curve, though single readings can be large or run the other way; also: potency is read from the fitted curve at half-maximal effect; % is scaled to controls: 0 for no effect and ±100 for the full control effect; nearly all actives have a fitted effect of over 75% in size
# Target sequence (P49798 whole entry, looked up): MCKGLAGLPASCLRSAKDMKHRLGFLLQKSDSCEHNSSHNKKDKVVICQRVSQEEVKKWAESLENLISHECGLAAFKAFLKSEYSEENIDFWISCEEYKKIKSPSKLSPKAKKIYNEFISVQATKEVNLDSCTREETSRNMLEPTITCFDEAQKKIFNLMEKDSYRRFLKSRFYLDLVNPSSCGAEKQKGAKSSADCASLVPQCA
#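 MLSMR compounds (23 nl, pin-transferred) preincubated 10 min at room temperature with a 500nM (2x) first reagent, then RGS4 at 900nM (2x) plus Transcreener GDP mix added; fluorescence polarization (620/688 nm) read before and after 90 min at 30 °C.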
# pAkt inh: blocks phosphorylation of Akt | Neuro2A IGF-stimulated pAkt S473 HTRF, 20 min; hits give low values | activity change, % for hits at 50 µM | actives 0.32% (n = 360,000) | AID 651550; in the data active = activity change below about -80%; inconclusive = mostly about -51% to -80%; also: % is scaled to controls: 0 for no effect and ±100 for the full control effect
#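 Neuro2A cells (4,500/well, DMEM with 0.5% FBS) were treated with compound at a single 50 µM final concentration, stimulated with 6 nM IGF for 20 min at 37 °C, and lysed. Phospho-Akt Ser473 was read by HTRF as 665/615 ratio ×10^4.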
# DRD3 antagonist: antagonists of human D3 dopamine receptor; D3R cells, DiscoveRx beta-arrestin luminescence, antagonist mode; hits give low values; AID 652054; actives 2.5% (n = 360,000); max response, negative = inhibition, %; in the data active = max response below about -50%; inconclusive = no clear call, values can overlap the other calls; also: % is scaled to controls: 0 for no effect and ±100 for the full control effect
#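 Cells plated overnight at 1500 cells/well, then exposed to library compounds with dopamine controls for 90 minutes at 37 degrees C. DiscoveRx reagent added for 30–60 minutes at room temperature; luminescence read, quantitative HTS format.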
# LDHA inh: LDHA (human) enzyme inhibition. activity change, % (values are at about 110 or 230 µM). actives 0.15% (n = 480,000). purified LDHA, NADH/diaphorase-resazurin fluorescence; hits give low values; in the data active = activity change below about -30%; inconclusive = mostly about -25% to -30%;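 also: plate controls were DMSO wells for no effect and wells without enzyme for full effect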
#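 Human LDH5 at 2 nM final in Tris HCl pH 7.4 with 0.06 mM NADH and 0.2 mM pyruvate, reacted 5 minutes at room temperature. Remaining NADH coupled via diaphorase/resazurin; resorufin fluorescence read at 0 and 20 minutes, normalized to enzyme-free and DMSO wells.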
# Active calls of the source: *; i = inactive; ? = inconclusive; / = no result shown; ! = not confirmed by another sample; [ ] = dose if it differs, or a comment.
SMILES,DRD3 agonist,PI4K2A inh,RGS4 inhibitor,pAkt inh,DRD3 antagonist,LDHA inh
COc1ccc(OC(=O)c2ccc(Br)cc2)c(C(C)=O)c1,/,/,/,/,/,11.8
O=C(NC1CCN(Cc2ccccc2)CC1)c1cncc(Br)c1,-22.0,-0.8,-17.5%,i,-85.8*,-0.1
Cc1ccc(CCNC(=O)C2CCC(=O)N2CCc2ccccc2)cc1 (centres undefined),6.3,-2.5,-5.4%[56.9 µM],i,-14.9,-10.2
Cc1ccc2nc(-c3ccccn3)c(Nc3ccccc3C)n2c1,-24.9,-0.1,-6.7%[11.4 µM],i,-59.2*,1.6
OC[C@@H]1CN(CCN2CCOCC2)C[C@H](n2cnc3c(NC4CCCC4)ncnc32)O1,-10.5,4.0,/,i,-51.2*,-6.5
COC(=O)c1[nH]c2ccccc2c1NC(=O)CN1CCN(c2cccc(Cl)c2)CC1,0.4,2.2,-38.2%,i,-14.5,-2.2
Cc1cc(C)c(C#N)c(SCCS(=O)(=O)Cc2ccccc2)n1,-10.5,-0.3,26.8%,i,-84.4*,-17.3
O=c1c2cnn(-c3ccc(F)cc3)c2ncn1CC(O)COc1ccc(Cl)cc1Cl (centres undefined),/,/,/,/,/,2.3
Cc1cccn2c(Nc3ccccc3)c(-c3ccccn3)nc12,0.0,0.6,-0.3%,i,-23.2,-0.8
Nc1nccnc1C(=O)Nc1cccc(/C=C/c2ccccn2)c1,/,/,/,/,/,6.9
COC(=O)c1sccc1NC(=O)NC1CCCCC1,6.9,-0.4,12.7%,i,-51.0*,1.8
CC(=NNC(=S)Nc1ccc(C)cc1)c1ccccn1,3.7,-0.9,-9.9%,i,-50.5*,-5.9
CN(CC(F)(F)F)C(=O)CCNC(=O)c1ccc(Br)cc1,/,/,/,/,/,5.4
Cc1cc(C)n(CC(=O)N/N=C/c2cc(Br)cc([N+](=O)[O-])c2O)n1,-11.7,5.6,-10.1%,i,-66.4*,4.3
O=C1C=CC(=O)c2c(O)c(N3CCN(CCOCCO)CC3)c(Br)c(O)c21,-18.0,-59.7*,?,i,-94.7*,43.4
c1ccc(OCCNC2CCCC2)cc1,/,/,/,/,/,3.6
Clc1ccc2c(c1)C(N1CCNCC1)Cc1ccccc1S2 (centres undefined),-26.2,-1.1,7.9%,i,-55.6*,-1.4
Clc1ccccc1N1CCN(Cc2c[nH]c3ccccc23)CC1,-28.8,0.4,-36.7%,i,-78.1*,-6.8
CCOc1ccc(-c2cc(C(=O)NCCOC)c3ccccc3n2)cc1,/,/,/,/,/,6.2
Cn1c(=O)c2c(nc(NCC(O)CO)n2CCc2ccccc2)n(C)c1=O (centres undefined),4.2,1.9,-21.8%,i,-11.2,-2.2
O=C(CN1CCN(c2ccccc2O)CC1)NC(c1ccccc1)c1ccccc1,-19.2,0.2,-0.4%,i,-56.2*,-1.6
COc1ccc(/C=C/C(=O)c2ccc(OC(C)C(=O)O)cc2)cc1O (centres undefined),/,/,/,/,/,35.6
COc1ccc(-c2oc(=O)c3cc(OC)c(OC)cc3c2-c2cc(F)cc(OC)c2)cc1,22.4,-2.0,9.0%,i,60.8,-3.8
CC(C)n1nc(C(=O)Nc2nc3c(s2)CN(C)CC3)c2ccccc2c1=O,/,/,/,/,/,7.8
COc1cc(C)c(C(C)C)cc1S(=O)(=O)N1CCN(C)CC1,0.2,5.8,-0.6%,i,-18.4,-1.6
SMILES,DRD3 agonist,PI4K2A inh,RGS4 inhibitor,pAkt inh,DRD3 antagonist,LDHA inh
CCS(=O)(=O)CCSc1nc(C)cc(C)c1C#N,8.8,-4.0,0.6%,i,-12.8,-4.6
CC1CCN(S(=O)(=O)c2ccc3c(c2)c(=O)c(C(=O)N2CCCCC2)cn3C)CC1,34.5*,-1.9,-5.7%,i,6.9,2.7
CC1Nc2ncnc(N3CCN(c4ccccc4)CC3)c2N(Cc2ccc(Cl)cc2)C1=O (centres undefined),-81.1,-0.6,5.6%,i,-165.8*,-0.8
Cn1c(=O)[nH]c(=O)c2c1nc(SCCN1CCOCC1)n2Cc1ccccc1,-10.8,-5.7,-10.6%,i,-69.9*,-1.5
OC1(c2ccc(Cl)cc2)CCN(Cc2c[nH]c3ccccc23)CC1,-86.5,2.5,22.8%[56.9 µM],i,-100.9*,-5.5
CC(C)(CNCc1ccccc1)NS(=O)(=O)c1ccccc1,-22.6,-0.3,1.0%,i,-2.0,-0.9
Cc1[nH]c2ccccc2c1C(C(=O)O)N1CCN(c2nsc3ccccc23)CC1 (centres undefined),/,/,/,/,/,-17.8
Cc1ccc(-n2nnc3c(=O)n(Cc4cc(C)ccc4C)cnc32)cc1,-6.7,1.0,18.8%,i,-67.9*,-7.8
N#Cc1ccc(N2CCCC2C(=O)O)c([N+](=O)[O-])c1 (centres undefined),-0.5,-2.9,24.4%,-118.0%*,?,-2.3
CN(C)c1ccc(C=Nc2ccc(O)cc2)cc1,/,/,/,/,/,80.9
CCCC(=O)Nc1ccc(Cl)c(NC(=O)c2cccc3ccccc23)c1,/,/,/,/,/,-8.7
CO/N=C/c1ccc(N2CCN(C(=O)c3cccc(C(F)(F)F)c3)CC2)c([N+](=O)[O-])c1,52.5*,2.7,-3.6%,i,44.7,-2.7
Cc1ccc(NS(=O)(=O)c2c(C)[nH]c(C)c2C(=O)N2CCCC2)cc1Cl,-20.9,0.0,22.9%,i,-85.8*,0.0
COc1ccccc1CNCCS(=O)(=O)NCc1ccccc1,-38.3,-0.2,6.5%,i,?,-2.5
COc1ccc(/C=N/N2C(=O)CSC2=S)cc1Br,36.5*,-5.1,-38.1%,i,21.2,-3.0
CC1Cc2cc(C(=O)c3cc4cc(Br)ccc4o3)ccc2N1S(C)(=O)=O (centres undefined),/,/,/,/,/,2.1
CN(C)c1ccc(NC(=S)c2ccc3ccccc3n2)cc1,-5.9,4.4,-8.6%,i,-50.8*,-1.1
CCCCc1ccc(CC(=O)NCc2coc(-c3cccs3)n2)cc1,/,/,/,/,/,5.2
O=C(NC1CC2CCCC(C1)N2Cc1ccccc1)C1CCCCC1 (centres undefined),-5.1,-0.4,7.4%[56.9 µM],i,-65.1*,-6.4
C/C(=N/Nc1ccnc2cc(Cl)ccc12)c1ccc(O)cc1,-57.1,-11.1,-25.5%,i,-54.1*,2.9
Cc1ccc(/C=C/C(=O)c2ccccc2)o1,/,/,/,/,/,12.7
CCOC(=O)C(CC)Sc1nnc(CSc2nc(C)cc(C)n2)n1-c1ccc(F)cc1 (centres undefined),/,/,/,/,/,-0.8
O=c1oc(-c2ccccc2F)nc2c1cnn2-c1ccccc1,-22.9,22.5,2.4%,i,-64.5*,-0.4

# Source: PubChem BioAssay
